# This is a sample that favours compounds with a hit; in the whole collection about 10% have one here.
# BAZ2B block = qHTS Assay for Inhibitors of BAZ2B; AlphaScreen BAZ2B-H3K14Ac peptide displacement; Potency, µM (series often up to 114 µM), for the others: at the top dose activity change, negative = inhibition, usual class: inhibitors; 4.4% of 360,000 active; AID 504333, 2011; further: on the % scale 0 is the no-effect control and ±100 the full control effect; nearly all actives have a fitted effect of over 60% in size
#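 Multi-concentration screen (max 110 uM) measuring displacement of acetylated histone H3 peptide from BAZ2B by AlphaScreen, using 50 nM protein, 50 nM peptide and 10 ug/mL streptavidin donor plus Ni-chelate acceptor beads.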
# GLS inhibitor = qHTS for Inhibitors of Glutaminase (GLS); GLS enzymatic activity, qHTS titration; AID 624170, 2012; 0.21% of 410,000 active; Potency, µM (highest dose often 45.5 µM), inactives show top-dose activity change, negative = inhibition, actives largely listed as inhibitors; further: on the % scale 0 is the no-effect control and ±100 the full control effect
#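 Read-out is an Amplex red fluorescence increase coupled through glutamate oxidase and HRP, measured before and after 30 min room-temperature incubation. hKGA is in 45 mM KH2PO4 (pH 8.2) with 0.02% Tween-20; glutamine added as 1mM solution.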
# JMJD2A Tudor inh = qHTS Assay for Inhibitors of JMJD2A-Tudor Domain. Lysine-specific demethylase 4A (Homo sapiens), O75164. AlphaScreen JMJD2A-Tudor / H3K4me3 peptide binding. Potency, µM (highest dose often 114 µM), for inactives: top-dose activity change, negative = inhibition, hits mostly inhibitors. 4.4% of 390,000 active. AID 504339, 2011; further: on the % scale 0 is the no-effect control and ±100 the full control effect; nearly all actives have a fitted effect of over 50% in size
# HP1b binding inh = HTS for Inhibitors of HP1-beta Chromodomain Interactions with Methylated Histone Tails. Potency, µM (titrated, usually from 114 µM), without a hit: at the top dose activity change, negative = inhibition, hits mostly inhibitors. AlphaScreen HP1-beta / biotin-H3K9me3 peptide binding. Chromobox protein homolog 1 (Homo sapiens), P83916. AID 540317, 2011. 0.56% of 390,000 active; further: nearly all actives have a fitted effect of over 70% in size
#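 AlphaScreen: HP1-beta (50 nM) preformed 30 min with biotin-H3(1-18)K9me3 peptide (50 nM) in PBS pH 7.4, 0.01% Tween-20. Compound added for 30 min at RT, then streptavidin donor/nickel chelate acceptor beads (10 ug/mL) for 30 min.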
# G9a block = qHTS Assay for Inhibitors of Histone Lysine Methyltransferase G9a; Histone-lysine N-methyltransferase EHMT2 (Homo sapiens), Q96KQ7; G9a H3K9 monomethylation, AlphaScreen, 2 h; Potency, µM (titrated, usually from 102 µM), without a hit: top-dose activity, negative = inhibition, hits mostly inhibitors; 8.8% of 350,000 active; AID 504332, 2011; further: on the % scale 0 is the no-effect control and ±100 the full control effect; nearly all actives have a fitted effect of over 75% in size
#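 Enzyme 20 nM + cpd, 15 min RT; add b-H3K9 pep 500 nM / SAM 20 uM; 2 h RT; anti-H3K9me1 Ab 0.5 ug/mL + SA donor / anti-rabbit acceptor beads 20 ug/mL each, 10 min; AlphaScreen read.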
# * = called active by the depositor; ? = inconclusive; . = no result shown; ! = not confirmed by another sample; [ ] = another dose, or the depositor's remark. The call rests on the fitted dose curve; in most records, active means well fitted curve in the direction sought with a large enough effect; inconclusive means small, poorly fitted or top-dose-only effect, or another doubt; inactive means no such curve, though single readings can be large; an effect the other way counts as inactive or inconclusive. Potency means the concentration at half of the fitted maximal effect.
SMILES,BAZ2B block,GLS inhibitor,JMJD2A Tudor inh,HP1b binding inh,G9a block
Nc1nc(NCc2ccc(Cl)c(Cl)c2)c2[nH]cnc2n1,.,.,-26%,27%,.
O=C(Nc1ccc2nc3n(c(=O)c2c1)CCCCC3)C(=O)N1CCN(c2ccc(F)cc2)CC1,-20%,?,20µM*,?,0%
O=C(NCC(O)c1nc2ccccc2[nH]1)c1cc2ccccc2[nH]1 (stereo unspecified),.,-4%,.,.,.
O=C(N/N=C/c1ccc(O)c(O)c1)c1ccc(CSc2cccc3cccnc23)cc1,?,-5%,?,?,35µM*
COc1cccc(NC(=O)C(C)(C)C)c1,-8%,6%,-16%,17%,3.2µM*
Cc1ccccc1CN1CCN(CC2CC3C=CC2C3)CC1 (stereo unspecified),22µM*,9%,5.6µM*,?,3.2µM*
CSc1ccccc1C(=O)Nc1ncn[nH]1,?,1%,79µM*,44%,1.6µM*
CCOC(=O)CC(NC(=O)c1cc2cc(OC)ccc2oc1=O)c1ccc(OC)cc1 (stereo unspecified),-5%,-13%,6%,25%,-28%[59 µM]
COc1ccc(N2C(=O)C(Cl)=C(Nc3ccccc3OC)C2=O)cc1,?,15%,?,-28%,45µM*
Cn1c(=O)c2c(nc3n2CC(O)CN3c2ccc(O)cc2)n(C)c1=O (stereo unspecified),-2%,?,-24%,15%,79µM*
C=CCN(C(C(=O)OC)C(C)C)S(=O)(=O)CCl (stereo unspecified),.,.,2%,41%,.
O=C(Nc1ccc(C(=O)O)cc1)/C(=C\C=C\c1ccccc1)NC(=O)c1cccc(Br)c1,56µM*,-1%,-33%,7%,40µM*
N#Cc1ccc(C(=O)OCC(=O)N2CCCC2)cc1,3%,5%,-7%,12%,45µM*
CC(CN1CCC(O)CC1)c1ccccc1 (stereo unspecified),?,6%,2.8µM*,?,.
CCCCn1c(N)c(N(CC)C(=O)c2ccc(C#N)cc2)c(=O)[nH]c1=O,2%,-2%,-2%,32%,50µM*
N#CCC(C(=O)c1cccnc1)c1ccccc1 (stereo unspecified),.,0%,.,.,.
O=C(Nc1ccc(F)c([N+](=O)[O-])c1)c1ccc2c(c1)C(=O)OC2=O,-6%,.,.,.,?
CC1C(=O)N(Cc2cn(CCC3OCCCO3)nn2)CCS(=O)(=O)N1Cc1ccc(-c2ccc(Cl)c(Cl)c2)cc1 (stereo unspecified),.,-1%,.,.,.
CCc1ccc(OCCn2c(CCNC(=O)C3CCCCC3)nc3ccccc32)cc1,.,.,-15%[57.1 µM],23%[57 µM],.
CCN(Cc1ccncc1)Cc1cn[nH]c1-c1ccc(OC)cc1F,-15%,0%,-5%,16%,50µM*
CC1CCN(CC(=O)Nc2ccccc2-c2ccccc2)CC1,19%,-3%,-3%,33%,0%[59 µM]
c1ccc(CCCN2CCOCC2)cc1,?,-11%,20µM*,?,50µM*
O=C(O)c1cc(Sc2ccc(Br)cc2)nc2ccccc12,1%,0%,0%,28%,-40%
O=C(NCCS(=O)(=O)NCc1ccccn1)c1ccccc1,4%,4%,2.8µM*,-2%,61%
Cc1noc(C)c1C(=O)N1CCC2(CCCN(C(=O)Nc3cccc(F)c3)C2)CC1,.,.,.,.,1%[12.7 µM]
SMILES,BAZ2B block,GLS inhibitor,JMJD2A Tudor inh,HP1b binding inh,G9a block
CCC(=O)N[C@@H]1CC(C(C)(C)NC(=O)CC)CC=C1C (stereo partly specified),-2%,10%,50µM*,-12%,-41%
Cc1ccc2nc3c(cc2c1)CN(Cc1ccco1)C(=NCC1CCCO1)S3 (stereo unspecified),-9%,19%,56µM*,?,?
CCN1CCN(c2ncc3c(n2)CCN(Cc2ccc(OC)c(OC)c2)C3)CC1,-26%,9%,-25%,23%,-24%[12.7 µM]
CC[n+]1c(/C=C(\C)OC)sc2ccccc21,56µM*,-8%,?,41%,?
CC/C(=N/Nc1cccc(C)c1)c1cnnc(SC)n1,-35%,0%,56µM*,17%,7.1µM*
CC(C)CCNC(=O)c1ccc2nc(CCc3ccccc3)oc2c1,4%,0%,9%,31%[57 µM],3%[59 µM]
O=C(O)c1cccc(CN2C(=O)SC(Nc3cccc4ccccc34)C2=O)c1 (stereo unspecified),?,?,-19%,25%,50µM*
CS(=O)(=O)c1nc(-c2ccco2)cc(C(F)(F)F)n1,-1%,.,.,.,32µM*
O=C(NNS(=O)(=O)c1ccc(Br)cc1)c1ccccc1-n1cccc1,-29%,15%,-11%,21%,15%
Cc1cccc(Oc2nc3ccccn3c(=O)c2/C=C(\C#N)c2nc3ccccc3s2)c1C,-1%[57.1 µM],-21%,2%,56%,5.6µM*
CCN1CCN(S(=O)(=O)c2ccc(Cl)c(C(=O)NCc3nc4ccccc4[nH]3)c2)CC1,.,1%,-23%,22%,.
CSc1nncc(/C(C)=N/O)n1,10%,27%,-15%,28%,1%[59 µM]
CC1CCN(C(=O)CCN2C(=O)/C(=C/c3cccs3)SC2=S)CC1,?,15%,28µM*,?,32µM*
O=C(CCN1CCCCC1)NNC(=S)NC(=O)c1ccc(Br)cc1,?,-19%,?,11%,11µM*
COc1cc(/C=N/N2CCN(C3c4ccccc4-c4ccccc43)CC2)cc(OC)c1O,11µM*,13%,?,-11%,1.6µM*
CN(c1ccccc1)c1nc(N)c([N+](=O)[O-])c(N2CCCCC2)n1,?,-7%,?,-10%,?
Cc1ccc(C(=O)NCCCNC(=O)c2ccc(C)nc2)cc1,1%,-2%,-11%,0%,10%
COc1ccccc1-c1c(C)nn2c(-c3ccccc3)cc(-c3ccccc3)nc12,2%,0%,3%,40%,6%[59 µM]
O=C(NC(=S)NNC(=O)c1cc2ccccc2cc1O)c1ccco1,7%,?,45µM*,1%,.
O=C(CSCCO)Nc1cc(C(F)(F)F)ccc1Cl,-1%,5%,-6%,17%,-24%[12.7 µM]
CC1CCC2(CC1)NC(=O)N(Cc1cccc(C(F)(F)F)c1)C2=O (stereo unspecified),.,-1%,-7%,34%,-1%
Cc1c(C(=O)N(C)Cc2ccc(F)cc2)sc(=O)n1Cc1ccc(Cl)c(Cl)c1,.,-7%,.,.,.
